Test results taken from PubChem BioAssay (NCI).
About 83,000 compounds went through this panel and 20% of them were active in at least one assay; those are over-represented in the sample as a whole.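 Treatment: one concentration, 48 hours, 96-well format. Scoring: percent growth, with anything below 10 considered active.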 The source made the active and inactive calls.

system: U251 CNS; test: NCI-60 one-dose screen, 48 h (100 = growth as untreated, 0 = no growth, -100 = all killed); details: 10 µM unless noted
Protocol: Growth inhibition of the U251 human tumor cell line is measured as a screen for anti-cancer activity. Cells are grown in 96 well plates and exposed to the test compound for 48 hours. Compounds are tested at a single concentration, which is 10^-5 M for most compounds. The reported endpoint is percent growth (GI% or GIPRCNT), where numbers from 0 - 100% represent growth inhibition, and numbers from -100% - 0 represent cell death. For example, a value of 40 represents 60% growth inhibition. A value of 0 means no net growth occurred over the course of the experiment. A value of -40 indicates 40% of cells at the beginning of the experiment died by the end of the experiment. A value of -100 means all cells are dead at the end of the experiment.
NCI-60 Human Tumor Cell Lines Screen was performed using the standard one-dose NCI protocol, which is described in more detail at https://dtp.cancer.gov/discovery_development/nci-60/default.htm.
Compounds with GIPRCNT values below 10 were considered active. Activity score was based on GIPRCNT using the following formula: […]
Score is 0 for GIPRCNT values of 100 or above, 50 for GIPRCNT values of 0, and 100 for GIPRCNT values of -100.

Row | SMILES | growth
1 | CCCCCCCCCCCC1=NC(C)(C)CN1C(C)(C)CO | 21.4% (inactive)
2 | CCCCn1c(C)nc2ccc(Nc3nc(Cl)nc4nc[nH]c34)cc21 | 74.5% (inactive)
3 | CC(=O)OC1Oc2ccccc2-c2oc3nc(=N)n(C)c-3cc21 (stereo not given) | 113% (inactive)
4 | CCOC(=O)c1ccccc1SC(C[N+](=O)[O-])c1ccccc1 (stereo not given) | 81.8% (inactive)
5 | CCOc1c(C#N)c2c(N)ncnc2n1C1OC(CO)C(O)C1O (stereo not given) | 35.4% (inactive)
6 | CC(C)N=C1CCCC1C(=S)SSC(=S)C1CCCC1=NC(C)C (stereo not given) | 50.3% (inactive)
7 | CC1=C(C(=O)Nc2ccc(F)cc2)C(c2ccc(Cl)cc2)C2=C(CC(C)(C)CC2=O)N1 (stereo not given) | 81.6% (inactive)
8 | CCOC(=O)c1c(NC(=O)c2ccccc2)sc2c(O)c(CN(CC)CC)ccc12 | 1.72% (active)
9 | Cc1cc(C)c([O-])c(CN(C)CCN(C)Cc2cc(C)cc(C)c2[O-])c1.O=C([O-])c1cccc(C(=O)[O-])n1.[Ti+4] | 9.4% (active)
10 | CN1CCN(c2ccc(N3Cc4ccccc4OC4=C3C(=O)c3c(O)ccc(O)c3C4=O)cn2)CC1 | -4.98% (active)
11 | COc1ccc2[nH]c(O)c(/C=c3/ccc4c(c3)N=C(c3ccc(F)cc3)N=4)c2c1 | 42.1% (inactive)
12 | COc1ccc2[nH]cc(C(c3ccc(Cl)cc3)N3CCCC3)c2c1 (stereo not given) | 92% (inactive)
13 | COC1=CC(c2ccc[nH]2)=N/C1=C\c1[nH]c(C)c(C(=O)CCCCCCCCC(=O)O[C@H]2CC[C@H]3C4CCc5cc(O)ccc5C4CC[C@]23C)c1C (stereo not given in full) | 20.9% (inactive)
14 | COc1cc(NC(C)CCCN)c2ncccc2c1Oc1ccc(Cl)cc1 (stereo not given) | 72.7% (inactive)
15 | COc1ccc2c(c1)CCCC21C(=O)Nc2c(Cl)cccc21 (stereo not given) | 54.1% (inactive)
16 | COc1ccc(C(=O)c2c(N)nc3n2CCCC3)cc1OC | 98.5% (inactive)
17 | CC(OC(=O)Nc1cccc(Cl)c1)C(=O)O (stereo not given) | 102% (inactive)
18 | COc1ccc(NC(=O)/C=C/c2ccc(NC(=O)N3CCCC3)cc2)cn1 | 98.6% (inactive)
19 | COc1cc2c(cc1OC)C(=O)C(Br)CC2 (stereo not given) | 54% (inactive)
20 | CCOC(=O)NNc1cccc(Cl)c1 | 100% (inactive)

Row | SMILES | growth
21 | Cc1ccc2oc(=O)cc(-c3nc4ccc([N+](=O)[O-])cc4[nH]3)c2c1 | 41.9% (inactive)
22 | Nc1ccc(C(OC(=O)c2cc3ccccc3c(Cc3c(O)c(C(=O)OC(c4ccc(N)cc4)(c4ccc(N)cc4)c4ccc(N)cc4)cc4ccccc34)c2O)(c2ccc(N)cc2)c2ccc(N)cc2)cc1 | 11.2% (inactive)
23 | COc1cc(C(=O)/C=C/c2cn(-c3ccccc3)nc2-c2cccc(Nc3ccnc4cc(Cl)ccc34)c2)cc(OC)c1OC | 88.1% (inactive)
24 | COc1ccc(C2CC(c3cccc(Nc4ccnc5cc(Cl)ccc45)c3)=NN2c2ccccc2)cc1 (stereo not given) | 65.4% (inactive)
25 | COC(=O)C(CCC(=O)CCl)N1C(=O)c2ccccc2C1=O (stereo not given) | 47.1% (inactive)
26 | N[C@@H](CO)C(=O)O | 102% (inactive)
27 | CC[C@H](Nc1nc(N)nc(N)c1Cl)c1nc2cccc(NCc3ccc(C(=O)NO)cc3)c2c(=O)n1-c1ccccc1 | -65.6% (active)
28 | Cc1ccc(/C=C/C(=N/N=C(N)N)c2ccccc2)cc1 | 13.4% (inactive)
29 | CNCCCNc1ccnc2cc(Cl)ccc12 | 0.589% (active)
30 | COc1ccc(/C=C/C(=O)c2ccc(NC(=O)CSc3nnc(-c4ccc(OC)cc4)n3-c3ccccc3)cc2)cc1 | 87.1% (inactive)
31 | OC(c1cc2cc(Cl)ccc2c2cc(C(F)(F)F)ccc12)C1CCCCN1 (stereo not given) | -93.4% (active)
32 | COc1cccc(OCC(O)CN2CCN(c3ccccc3)CC2)c1 (stereo not given) | 108% (inactive)
33 | Brc1cccc(-n2ncc3c(Nc4ccc(-c5nnc(-c6ccccc6)o5)cc4)ncnc32)c1 | 103% (inactive)
34 | CCCCC(CCc1ccccn1)C(=O)c1ccccc1 (stereo not given) | 114% (inactive)
35 | CCc1ccc(Nc2ncnc3c2cnn3-c2cccc(Br)c2)cc1 | 94.3% (inactive)
36 | Clc1ccc(Nc2ncnc3c2sc2ncccc23)c(Cl)c1 | 27% (inactive)
37 | COc1cc(/C=C/c2ccc3c(Br)cc(Br)c(O)c3n2)ccc1O | 16.4% (inactive)
38 | Nc1nc(N)c2cc(CNc3ccc(Cl)c(Cl)c3)ccc2n1 | -78.1% (active)
39 | O=C(Nc1ccc(Oc2ccc(Nc3nc4ccccc4s3)cc2)cc1)Nc1ccc(Cl)c(C(F)(F)F)c1 | 2.67% (active)
40 | COc1cc(-c2n/c(=C\c3c(O)[nH]c4cc(Cl)ccc34)cc3c2=Nc2ccccc2-3)cc(OC)c1OC | 23.8% (inactive)
